The source of these data is PubChem BioAssay (NCI).

About 83,000 compounds went through this panel and 20% of them were active in at least one assay; those are over-represented in the sample as a whole.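 Method: cells in 96-well plates; compound added at one concentration; 48 h incubation; percent growth measured; values under 10 scored active.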 Unmarked numbers belong to inactive results. The source made the active and inactive calls.

Some test systems named below: NCI-H23 lung; NCI-H226 lung; NCI-H322M lung; HOP-62 NSCLC; NCI-H460 lung; HOP-92 NSCLC; NCI-H522 lung; A549/ATCC NSCLC; 786-0 renal; COLO 205 colon.
Common to all, as to test: NCI-60 one-dose screen, 48 h (100 = growth as untreated, 0 = no growth, -100 = all killed)
Holding throughout (settings): 10 µM unless noted

Regarding `COc1ccc(/C=C/c2ccc3ccccc3n2)c(OC)c1`, the growth is 74.3% in the assay with NCI-H23 lung; 86.1% in the assay on NCI-H226 lung; 75.4% in the assay with NCI-H322M lung; 74.4% with HOP-62 NSCLC; 75.5% in the assay on NCI-H460 lung; 46.8% in the assay with HOP-92 NSCLC. For the same molecule, the growth with NCI-H522 lung was 72.5%; in the assay on A549/ATCC NSCLC, 79.6%; in the assay on 786-0 renal, 96.1%; in the assay with COLO 205 colon it was 85.9%.
With `CCS/C(Nc1ccccc1)=C(\C#N)C(=O)Nc1ccc(OC)cc1`, the growth in the assay with NCI-H23 lung was 48.3%; in the assay with NCI-H226 lung, 57.9%; in the assay on NCI-H322M lung, 51.6%; in the assay with HOP-62 NSCLC, 34.2%; in the assay with NCI-H460 lung it was 10.1%; in the assay with HOP-92 NSCLC, 44.5%. Besides, the growth was 0.635% (active) in the assay on NCI-H522 lung, 34.6% with A549/ATCC NSCLC, 39.5% in the assay with 786-0 renal and 17.5% in the assay with COLO 205 colon.
Consider `O=C(Oc1ccc(CCl)cc1)c1ccccc1`, for which the growth with NCI-H23 lung is -72.6% (active); in the assay on NCI-H226 lung, -97.8% (active); in the assay on NCI-H322M lung, -91.4% (active); in the assay on HOP-62 NSCLC, -79.2% (active); in the assay with NCI-H460 lung, -47.5% (active); in the assay with HOP-92 NSCLC, -89.7% (active). Also, the growth is -65.7% (active) in the assay with NCI-H522 lung, -68.7% (active) in the assay with A549/ATCC NSCLC, -92.5% (active) in the assay with 786-0 renal and -72.9% (active) in the assay on COLO 205 colon.
Consider `OCCNCCNC(Cc1ccc(Cl)cc1)c1ccccc1` (stereo not given), for which the growth in the assay on NCI-H23 lung was 96.2%; in the assay on NCI-H226 lung it was 98.1%; in the assay on NCI-H322M lung, 93.1%; with HOP-62 NSCLC, 72.2%; in the assay on NCI-H460 lung, 107%; in the assay on HOP-92 NSCLC it was 38.4%. In addition, the growth in the assay with NCI-H522 lung was 64.1%; in the assay on A549/ATCC NSCLC, 88.1%; in the assay with 786-0 renal it was 57.5%; in the assay with COLO 205 colon it was 70%.
Consider `Cc1ccc(/C=C/C(=O)c2cccc(OCCCOc3cccc(C(=O)/C=C/c4ccc(C)cc4)c3)c2)cc1`, for which the growth was 69.5% with NCI-H23 lung; 77.5% in the assay with NCI-H226 lung; 85.1% with NCI-H322M lung; 102% in the assay on HOP-62 NSCLC; 75.9% in the assay on NCI-H460 lung; 92.5% in the assay with HOP-92 NSCLC. Moreover, the growth is 76.2% in the assay with NCI-H522 lung, 81.2% with A549/ATCC NSCLC, 57.9% with 786-0 renal and 90.9% with COLO 205 colon.
Turning to `Fc1ccc2[nH]cc(-c3nc(-c4c[nH]c5ccncc45)cs3)c2c1`, the growth in the assay with NCI-H23 lung is 49.3%; in the assay on NCI-H226 lung, 68.6%; in the assay with NCI-H322M lung, -5.67% (active); with HOP-62 NSCLC, -73.6% (active); with NCI-H460 lung it was -71.5% (active); in the assay on HOP-92 NSCLC, 28.6%. The growth was -61.1% (active) in the assay with NCI-H522 lung, -41.7% (active) with A549/ATCC NSCLC, -92.9% (active) in the assay on 786-0 renal and -72.9% (active) in the assay with COLO 205 colon.
For `CCOC(=O)c1ccccc1-c1c2ccc(=[N+](C)C)cc-2oc2cc(N(C)C)ccc12`, the growth in the assay on NCI-H23 lung was 93%; in the assay on NCI-H226 lung it was 19.5%; with NCI-H322M lung, 12.6%; in the assay with HOP-62 NSCLC, 6.81% (active); in the assay on NCI-H460 lung, 3.9% (active); in the assay with HOP-92 NSCLC, -19.3% (active). Further, the growth in the assay with NCI-H522 lung is 14.2%; with A549/ATCC NSCLC, 12%; with 786-0 renal, 20.5%; in the assay on COLO 205 colon, -46.6% (active).
On to `CCOC(=O)C(Cc1ccc(OC)cc1)C(=O)OCC`, for which the growth in the assay on NCI-H23 lung is 17.6%; in the assay on NCI-H226 lung, 65.9%; in the assay with NCI-H322M lung, 36.3%; with HOP-62 NSCLC, 52.8%; with NCI-H460 lung it was 30.4%; in the assay with HOP-92 NSCLC, -1.28% (active). For the same molecule, the growth in the assay with NCI-H522 lung was 25%; with A549/ATCC NSCLC it was 51.7%; with 786-0 renal, 39.3%; with COLO 205 colon it was 71.6%.
As to `C=CCn1c(SCC(=O)Nc2ccc(/C(C)=N/O)cc2)nnc1-c1cc(-c2ccc(S(N)(=O)=O)cc2)nc2ccccc12`, the growth was 97.3% in the assay on NCI-H23 lung; 84.1% in the assay with NCI-H226 lung; 96.7% in the assay on NCI-H322M lung; 84.3% in the assay on HOP-62 NSCLC; 91% with NCI-H460 lung; 72.3% in the assay with HOP-92 NSCLC. For the same molecule, the growth in the assay on NCI-H522 lung was 68.8%; in the assay with A549/ATCC NSCLC, 110%; in the assay on 786-0 renal, 85.4%; in the assay with COLO 205 colon, 94.2%.
As to `CC1=C(CCC(C)NCc2ccc(OCCCN3CCCCC3)cc2)C(C)(C)CCC1` (stereo not given), the growth was -42.9% (active) with NCI-H23 lung; -32.7% (active) in the assay with NCI-H226 lung; -40.5% (active) in the assay with NCI-H322M lung; -67.6% (active) in the assay with HOP-62 NSCLC; -77% (active) in the assay on NCI-H460 lung; -83% (active) with HOP-92 NSCLC. The growth in the assay on NCI-H522 lung is -79.4% (active); in the assay with A549/ATCC NSCLC it was -64.2% (active); with 786-0 renal, -85.6% (active); in the assay with COLO 205 colon, -70.9% (active).
Regarding `O=C1/C(=C\c2cccc3nccnc23)SC(=S)N1CCc1ccc(O)cc1`, the growth in the assay with NCI-H23 lung is 93.7%; in the assay with NCI-H226 lung it was 95.4%; with NCI-H322M lung, 96.4%; in the assay with HOP-62 NSCLC, 99.5%; in the assay with NCI-H460 lung it was 105%; with HOP-92 NSCLC, -0.0093% (active). In addition, the growth was 81.9% in the assay on NCI-H522 lung, 100% with A549/ATCC NSCLC, 94.8% with 786-0 renal and 118% in the assay on COLO 205 colon.
As to `Cc1ccc(-c2nc(/C=C3/C(=O)Nc4ccc(F)cc43)c3ccccn23)cc1`, the growth is 77.1% with NCI-H23 lung; 95.2% in the assay with NCI-H226 lung; 91.6% in the assay with NCI-H322M lung; 92.8% with HOP-62 NSCLC; 36% in the assay on NCI-H460 lung; 82.2% in the assay on HOP-92 NSCLC. The growth in the assay on NCI-H522 lung was 62.7%; in the assay on A549/ATCC NSCLC, 81.8%; with 786-0 renal, 112%; with COLO 205 colon, 81.9%.
As for `COc1cc(OC)c2sc(-c3ccc(-n4cncc4-c4cc(OC)c(OC)c(OC)c4)cc3)nc2c1`, the growth in the assay with NCI-H23 lung is 54.5%; in the assay on NCI-H226 lung it was 52.7%; in the assay with NCI-H322M lung, 86.8%; in the assay with HOP-62 NSCLC it was 79.6%; with NCI-H460 lung, 46.2%; in the assay with HOP-92 NSCLC, 14.8%. The growth in the assay on NCI-H522 lung is 43.2%; with A549/ATCC NSCLC, 50.9%; in the assay on 786-0 renal it was 67.2%; with COLO 205 colon, 44.5%.
